Measurements published in PubChem BioAssay (NCATS).
Results filed as inconclusive are left out. A call without a number means that no potency is given here. The source made the active and inactive calls. Unless noted, calls come from the whole dose curve; as a rule, active = well fitted curve in the direction sought with a large enough effect; inconclusive = small, poorly fitted or top-dose-only effect, or another doubt; inactive = no such curve, though single readings can be large; an effect the other way counts as inactive or inconclusive.

Molecular target: Cytochrome P450 2D6 (Homo sapiens) (UniProt P10635)
Assay: Cytochrome P450 family 2 subfamily D member 6 (CYP2D6) small molecule antagonists: luciferase biochemical (cell-free) qHTS assay (AID 1645840; active = well fitted curve in the direction sought with a large enough effect in the repeat runs; an effect the other way counts as inactive or inconclusive; note: nearly all actives have a fitted effect of over 55% in size)
Details: P450-Glo CYP2D6 enzyme, luciferin luminescence, 1 h; series mostly up to 57.4 µM
Summary of the method: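 P450-Glo luminescent screen: recombinant CYP2D6 enzyme–proluciferin substrate mix preincubated with compound 10 min at room temperature, then NADPH regeneration added for 1 h at room temperature. Detection reagent added for 20 min; luciferin light read as relative luminescence units.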
Potency is the fitted concentration of half-maximal effect.

Sequence of Cytochrome P450 2D6 (Homo sapiens) (P10635 whole entry, looked up): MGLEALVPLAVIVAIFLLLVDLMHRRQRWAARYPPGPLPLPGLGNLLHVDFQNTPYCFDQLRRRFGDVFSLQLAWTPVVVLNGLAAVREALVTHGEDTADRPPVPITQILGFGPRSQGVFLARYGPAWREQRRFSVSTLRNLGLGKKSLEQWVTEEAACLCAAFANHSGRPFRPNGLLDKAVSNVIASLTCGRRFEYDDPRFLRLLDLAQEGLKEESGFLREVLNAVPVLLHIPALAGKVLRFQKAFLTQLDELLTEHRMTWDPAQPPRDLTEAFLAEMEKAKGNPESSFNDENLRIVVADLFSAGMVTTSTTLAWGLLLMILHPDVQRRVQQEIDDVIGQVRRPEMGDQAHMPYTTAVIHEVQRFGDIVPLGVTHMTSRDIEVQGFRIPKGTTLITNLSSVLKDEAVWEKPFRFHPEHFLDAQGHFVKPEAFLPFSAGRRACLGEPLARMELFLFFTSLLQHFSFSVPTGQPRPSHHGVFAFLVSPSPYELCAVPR

SMILES | Potency
COc1cc(N2CCN(C)CC2)ccc1N | inactive
NC(=O)c1ncn2c1CN=C(c1ccccc1Br)c1cc(F)ccc1-2 | inactive
Cc1c(N2C(=O)[C@@H]3[C@H](O)CCN3C2=O)ccc(C#N)c1Cl | inactive
CC(=O)N1N=C(c2ccc(N)cc2)c2cc3c(cc2C[C@H]1C)OCO3 | inactive
CN1C2CCC1CC(OC(=O)N1Cc3ccccc3NC1=O)C2 (configuration not stated) | inactive
Cc1c(Cl)c(OCC(=O)N2CCN(C)CC2)nc2sc(C(=O)NC3CC3)c(N)c12 | inactive
COc1ccsc1CNCC[C@@]1(c2ccccn2)CCOC2(CCCC2)C1 | inactive
C1=C(c2cnc[nH]2)c2ccsc2CC1 | 12 µM (active)
CC1(C)C(=O)N(c2ccc(C#N)c(C(F)(F)F)c2)C(=O)N1CCCCO | inactive
CN1C(=O)CN=C(c2ccccc2Cl)c2cc(Cl)ccc21 | inactive

Molecular target: Cytochrome P450 2C9 (Homo sapiens) (UniProt P11712)
Assay: Cytochrome P450 family 2 subfamily C member 9 (CYP2C9) small molecule antagonists: luciferase biochemical (cell-free) qHTS assay (AID 1645842; active = well fitted curve in the direction sought with a large enough effect in the repeat runs; an effect the other way counts as inactive or inconclusive; note: nearly all actives have a fitted effect of over 55% in size)
Details: P450-Glo CYP2C9 enzyme assay, luciferin luminescence; series mostly up to 57.4 µM
Summary of the method: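 Luminescence, after 20 min with luciferin detection reagent, reflected CYP2C9 turnover during a 1 h NADPH-driven reaction at 37C. Enzyme-substrate mix contained 0.4% bovine serum albumin and was preincubated with compound 10 min at room temperature.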

Sequence of Cytochrome P450 2C9 (Homo sapiens) (P11712 whole entry, looked up): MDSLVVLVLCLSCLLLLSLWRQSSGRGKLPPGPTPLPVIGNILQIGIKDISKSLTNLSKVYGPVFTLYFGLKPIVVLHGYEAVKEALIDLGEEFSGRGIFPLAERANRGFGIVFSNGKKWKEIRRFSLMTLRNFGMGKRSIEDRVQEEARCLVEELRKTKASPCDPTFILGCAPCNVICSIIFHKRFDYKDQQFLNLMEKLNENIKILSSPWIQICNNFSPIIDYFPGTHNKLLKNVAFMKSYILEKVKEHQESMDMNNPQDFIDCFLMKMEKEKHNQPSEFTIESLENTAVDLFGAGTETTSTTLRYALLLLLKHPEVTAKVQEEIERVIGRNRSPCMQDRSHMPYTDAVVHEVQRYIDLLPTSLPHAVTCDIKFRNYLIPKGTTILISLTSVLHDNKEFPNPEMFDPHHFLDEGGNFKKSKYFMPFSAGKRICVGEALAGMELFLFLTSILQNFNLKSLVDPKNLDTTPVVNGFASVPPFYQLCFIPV

SMILES | Potency
NC(=O)c1ncn2c1CN=C(c1ccccc1Br)c1cc(F)ccc1-2 | inactive
CN1C2CCC1CC(OC(=O)N1Cc3ccccc3NC1=O)C2 (configuration not stated) | inactive
C1=C(c2cnc[nH]2)c2ccsc2CC1 | 3.38 µM (active)
CC1(C)C(=O)N(c2ccc(C#N)c(C(F)(F)F)c2)C(=O)N1CCCCO | 10.7 µM (active)

Test system: not listed separately
Assay: Primary qHTS for inhibitors of nuclear receptor binding SET domain protein 2 (NSD2) in an isogenic RCH-ACV NSD2 p.E1099K mutant (9B) (AID 1645876); note: nearly all actives have a fitted effect of over 70% in size
Details: RCH-ACV (leukaemia line) NSD2 E1099K (9B) viability, CellTiter-Glo, 72 h; series mostly up to 44.9 µM

SMILES | Potency
C/C=C(/C)C1C=CC2CC(C)CC(C)C2C1/C(O)=C1\C(=O)NC(CC(C)(O)C(=O)O)C1=O (configuration not stated) | inactive
CS[C@]1(CO)C(=O)N2[C@H]3C(=CC=C[C@@H]3O)C[C@@]2(SC)C(=O)N1C | inactive
COc1ccc2c3c4n(c2c1)[C@@H](C=C(C)C)OOC(C)(C)C[C@@H]4N1C(=O)[C@@H]2CCCN2C(=O)[C@]1(O)[C@H]3OCC=C(C)C | inactive
CC1=CC2/C=C(\C)CCCC(O)/C=C/C(=O)OC23C(=O)NC(CC(C)C)C3C1C (configuration not stated) | inactive
C=CC(C)(C)c1[nH]c2c(CC=C(C)C)cc(CC=C(C)C)cc2c1C[C@@H]1NC(=O)[C@H](C)NC1=O | inactive
COCC(C(=O)OC1CC2CCC(C1)N2C)c1ccccc1 (configuration not stated) | inactive
N#CC(O[C@@H]1O[C@H](CO)[C@@H](O)[C@H](O)[C@H]1O)c1ccccc1 (some centres not stated) | inactive
CC[C@H]1C2CC3[C@@H]4N(C)c5ccccc5[C@]45C[C@@H]([C@H]2[C@H]5O)N3[C@H]1O | inactive
NC(=O)c1ncn2c1CN=C(c1ccccc1Br)c1cc(F)ccc1-2 | inactive
Cc1c(N2C(=O)[C@@H]3[C@H](O)CCN3C2=O)ccc(C#N)c1Cl | inactive
CC(=O)O[C@@H]1[C@H]2CC[C@H]3[C@@](C)(O)[C@@H]4C[C@H](O)C(C)(C)[C@@]4(O)[C@H](O)C[C@@]13C[C@@]2(C)O | inactive
COC(=O)[C@]12CCCC(C)(C)C1CCc1cc(C(C)C)c(O)c(O)c12 (some centres not stated) | inactive
COc1ccc(CN(C(=O)[C@@H](N)Cc2c(C)cc(C(N)=O)cc2C)[C@@H](C)c2ncc(-c3ccccc3)[nH]2)cc1C(=O)O | inactive
CN1C2CCC1CC(OC(=O)N1Cc3ccccc3NC1=O)C2 (configuration not stated) | inactive
COC(=O)CC1CC2(C(=O)c3c(O)cccc3C2(O)C(=O)OC)C(C)O1 (configuration not stated) | inactive
c1cncc(OC[C@@H]2CCN2)c1 | inactive
Cc1c(Cl)c(OCC(=O)N2CCN(C)CC2)nc2sc(C(=O)NC3CC3)c(N)c12 | inactive
CN1CCc2cc3c(cc2C1C1OC(=O)c2c1ccc1c2OCO1)OCO3 (configuration not stated) | inactive
C#CCO[C@H]1CN2CCC1CC2 | inactive
CC1CCCC(O)CC(=O)Cc2cc(O)cc(O)c2C(=O)O1 (configuration not stated) | inactive
COc1ccsc1CNCC[C@@]1(c2ccccn2)CCOC2(CCCC2)C1 | inactive
C1=C(c2cnc[nH]2)c2ccsc2CC1 | inactive
CC1=CC2(O)/C=C/C(C)(O)C(O)C(O)/C=C/C(=O)OC23C(=O)NC(CC(C)C)C3C1C (configuration not stated) | inactive
C/C=C1/CN2CC[C@]34C(=Nc5ccc(OC)cc53)C2C[C@@H]1C4(CO)C(=O)OC (some centres not stated) | inactive
CO[C@@H]1[C@H](O)[C@@H](O[C@@H]2C[C@H]3CC[C@@H]4C(CC[C@]5(C)[C@@H](C6=CC(=O)OC6)CC[C@]45O)[C@@]3(C)[C@H](O)C2)O[C@H](C)[C@@H]1O (some centres not stated) | 0.0893 µM (active)
C[C@@H]1CCC/C=C/[C@H]2C[C@@H](O)C[C@@H]2[C@@H](O)/C=C/C(=O)O1 | 0.29 µM (active)
C[C@]12CCC(=O)C=C1CC[C@@H]1[C@@H]2[C@@H](O)C[C@]2(C)C(=O)CC[C@@H]12 | inactive
CCC(C)(O)C1(C(=O)O)COC(=O)C1 (configuration not stated) | inactive
